# An excerpt weighted towards active compounds, which were near 6% of everything screened.
# DRD3 agonist: agonists of human D3 dopamine receptor; max activation, %; D3R DiscoveRx beta-arrestin cells, luminescence, 90 min; AID 652048; 410,000 compounds, 0.58% hits; in the data active = max activation above about 30%; also: 0% is about no effect
#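 Cells at 1500/well, incubated overnight, then treated with pinned compounds (dopamine as control) for 90 min at 37 degrees C. DiscoveRx reagent added for 30 - 60 minutes at room temperature; luminescence read.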
# D1 potentiator: human D1 dopamine receptor positive modulation; P21728; HEK293 TREx D1 cells, calcium flux, dopamine EC20 potentiation; potentiation, % at 10 µM; 360,000 compounds, 0.036% hits; AID 504651; in the data active = potentiation above about 30%; also: 0% is about no effect
# Target sequence (P21728 whole entry, looked up): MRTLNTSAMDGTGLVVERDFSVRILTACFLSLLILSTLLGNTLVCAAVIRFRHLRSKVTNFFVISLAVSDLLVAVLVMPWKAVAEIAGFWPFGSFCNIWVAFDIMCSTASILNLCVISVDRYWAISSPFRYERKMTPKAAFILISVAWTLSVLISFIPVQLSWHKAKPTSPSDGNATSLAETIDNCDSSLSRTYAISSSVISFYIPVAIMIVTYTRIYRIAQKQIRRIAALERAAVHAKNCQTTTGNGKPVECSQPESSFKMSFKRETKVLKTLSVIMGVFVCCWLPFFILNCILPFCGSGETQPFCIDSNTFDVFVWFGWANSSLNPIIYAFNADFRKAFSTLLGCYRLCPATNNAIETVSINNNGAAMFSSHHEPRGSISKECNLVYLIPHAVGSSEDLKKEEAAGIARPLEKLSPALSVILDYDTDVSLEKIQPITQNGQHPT
# D1 antag: antagonists of human D1 dopamine receptor; P21728; HEK293 TREx D1 cells, calcium flux, dopamine EC80; hits give low values; activity change, negative = inhibition, % at 10 µM; 360,000 compounds, 3.2% hits; AID 504652; in the data active = activity change below about -30%; also: % is scaled to controls: 0 for no effect and ±100 for the full control effect
#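 Tetracycline-induced HEK293 T-REx cells with force-coupled D1 receptor were loaded with a no-wash calcium dye. Compound was added after a 10 s baseline and read kinetically for 180 s; EC80 dopamine was then added and calcium flux followed another 180 s.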
# D1 ag: agonists of human D1 dopamine receptor. P21728. HEK293 T-REx D1 cells, calcium flux, agonist mode. activation, % at 2 µM. 360,000 compounds, 1% hits. AID 504660; in the data active = activation above about 30%; also: 0% is about no effect
#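 Tetracycline-induced HEK293 TREx D1 cells, force-coupled to calcium signalling, were dye-loaded with a no-wash calcium kit. Compound was pin-added after a 10 s baseline. Fluorescence was read kinetically at 1 cycle/s for 180 s, with calcium rises flagged as agonism.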
# D3 antag: blocks the human D3 dopamine receptor | P35462 | D3R cells, DiscoveRx beta-arrestin luminescence, antagonist mode; hits give low values | max response, negative = inhibition, % | 360,000 compounds, 2.5% hits | AID 652054; in the data active = max response below about -50%; inconclusive = no clear call, values can overlap the other calls; also: % is scaled to controls: 0 for no effect and ±100 for the full control effect
#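 Cells expressing the human receptor were seeded at 1500 cells/well, incubated overnight at 37 degrees C in 5% CO2, then exposed to library compounds with dopamine controls for 90 minutes at 37 degrees C before luminescent detection.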
# * hit, by the source's call; ? = inconclusive; . = no result given; ! = a repeat was not active.
SMILES,DRD3 agonist,D1 potentiator,D1 antag,D1 ag,D3 antag
CCOC(=O)CCC(NC(=O)c1cncc(O)c1)C(=O)OCC (centres undefined),-1,1,16,4,-65*
CN(C)CCN(Cc1ccco1)C(=O)c1cc2c(s1)-c1ccccc1OC2,-22,-4,-70*,7,.
O=C(c1ccccc1)c1ccccc1C(=O)N1CCN(Cc2ccccc2F)CC1,-1,3,-3,1,15
Cc1ccccc1C(=O)Nc1cc(NC(=O)c2ccccc2C)cc(C(=O)O)c1,-1,-4,-38*,7,-3
CCOc1cc(/C=C2\SC(=S)N(C(C(=O)O)c3ccccc3)C2=O)ccc1O (centres undefined),-4,1,4,172*,?
O=C(Nc1ccc(S(=O)(=O)N2CCOCC2)cc1)c1ccc(Cl)cc1,0,-6,-40*,5,-22
Cc1cc(=O)oc2c3c(cc(OCC(=O)NCc4ccccc4)c12)OC(C)(C)CC3,13,-6,-32*,2,5
CCc1ccc(-n2c(=O)c3c4c(sc3n(CC(=O)N3CCCCC3CC)c2=O)CCC4)cc1 (centres undefined),-7,2,19,-2,.
Cc1ccc(S(=O)(=O)c2nnn3c2nc(NC(C)C)c2sccc23)cc1,-10,-7,-30*,5,.
COc1ccc(C)cc1NC(=O)c1ccc2c(c1)nnn2C1CCCC1,-1,3,-4,0,.
COc1ccccc1-c1cc(C(F)(F)F)nc(S(=O)(=O)CCCC(=O)Nc2cccnc2Cl)n1,-15,0,-3,2,-52*
COc1ccc2sc(-c3ccc(S(C)(=O)=O)cc3)c(C#CCO)c2c1,3,.,.,.,30
Cc1ccc(O)c(-c2n[nH]c3c2C(c2ccccc2F)N(Cc2ccco2)C3=O)c1 (centres undefined),9,7,11,0,.
CSCCC(/C(O)=C(\C#N)c1nc2ccccc2[nH]1)N1C(=O)c2ccccc2C1=O (centres undefined),-5,2,-31*,1,-12
CCN(CC)CCNc1nc(C(F)(F)F)nc2c1nnn2Cc1ccccc1,-1,-1,-92*,10,-3
Cc1ccccc1NC(=O)CN(c1ccc(Cl)cc1Cl)S(=O)(=O)c1ccccc1,-2,-4,-13,1,.
COc1ccc(NC(c2ccc(F)cc2)c2nnc(-c3ccccc3Cl)o2)cc1Cl (centres undefined),2,0,9,3,.
O=C(NC1CCN(Cc2ccccc2)CC1)c1cccc(OC(F)F)c1,-9,-11,-33*,8,-55*
Cc1ccc(S(=O)(=O)O/N=C2\CCCc3ccccc32)cc1,0,1,-8,4,-21
O=C(/C=C/c1ccc(N2CCC(c3ccccc3)=N2)cc1)c1ccccc1,-4,-12,-28,138*,-22
Cc1ccc(Cn2ccn(CC(=O)Nc3ccccc3C(F)(F)F)c(=O)c2=O)cc1,-3,-6,-21,7,.
CCC(=O)C1=C(c2ccc(OC)c(OC)c2)N(C(=O)CC)n2c(CC)nnc2S1,4,0,14,0,.
Cc1ccc2c(nc3s/c(=C\c4ccc(-c5ccccc5C(=O)O)o4)c(=O)n32)c1C,1,-3,-5,191*,15
CCOC(=O)c1ccc(NC(=O)Cn2nc(C)c3nn(-c4ccc(Cl)cc4)c(C)c3c2=O)cc1,14,-2,9,7,.
N/C(=N\N=C\c1ccc(O)cc1)c1nonc1N,-1,-5,-6,7,-19
SMILES,DRD3 agonist,D1 potentiator,D1 antag,D1 ag,D3 antag
Cc1ccc(C(=S)N2CCN(Cc3ccccc3)CC2)s1,-10,4,19,9,-69*
O=C(Nc1ccccc1C(=O)NC1CC1)c1ccc([N+](=O)[O-])o1,2,4,-3,3,-63*
CNC(=O)C1CC(=O)N(CCc2ccc(OC)cc2)C(=Nc2ccc(OC)cc2)S1 (centres undefined),3,-13,-3,0,3
Cc1ccc2[nH]c(-c3ccccc3)c(CN3CCN(C)CC3)c(=O)c2c1,-8,-1,-13,2,-76*
Cc1ccc(C(C)NC(=O)C23CC4CC(CC(C4)C2)C3)cc1 (centres undefined),-5,7,-1,-1,-7
O=C(c1ccccc1)N(Cc1ccccc1)c1ccccn1,-9,2,1,-1,-30
COc1cccc(-c2nc3c(C#N)c[nH]n3c2NC2CCCCC2)c1OC,-4,1,0,1,.
COc1ccc(NC(=O)CC2C(=O)N(C)C(=S)N2CCc2ccccc2)cc1 (centres undefined),2,-8,-41*,5,-11
O=S1(=O)Nc2c(ccc3cccnc23)-c2ccccc21,-38,8,-22,3,-137*
COc1cc(C2C(=O)N(C3CCCCCC3)CC(=O)N2Cc2ccccc2)ccc1OC(C)C (centres undefined),19,1,-13,-2,.
O=C(CCCN1CCC(c2ccccc2)C1)c1ccc2c(c1)OCCO2 (centres undefined),-33,-7,-19,7,-82*
O=C(NCc1ccc(F)cc1)c1[nH]c(C(F)(F)F)nc1-c1ccccc1,8,.,.,.,-7
Cc1cc(N2C(=O)CC(N3CCN(C(c4ccccc4)c4ccccc4)CC3)C2=O)no1 (centres undefined),-5,1,6,2,-55*
CCOc1ccc(CC(=O)NCCc2sc3nc(-c4ccc(F)cc4)nn3c2C)cc1,9,-3,.,4,.
COc1ccccc1C(CNC(=S)NCc1ccccc1)N1CCCC1 (centres undefined),-20,-4,5,6,-28
CCc1ccc(OCC(=O)NC2CCCCC2)c(Br)c1,-4,6,10,4,-8
CN1CCN(C2Cc3cc(Cl)ccc3Sc3cc(F)ccc32)CC1 (centres undefined),-54,.,.,.,-93*
Cc1cccnc1C(NC(=O)C1CCN(CCOc2ccc(F)cc2)CC1)c1ccc(F)cc1 (centres undefined),-15,.,.,.,-71*
COc1ccccc1NC(=O)Cn1c(=O)n(-c2cccc(Cl)c2)c(=O)c2c1c1cc(C)ccc1n2C,-1,3,-4,48*,.
CCCc1cc(=O)oc2c3c(cc(OCC(=O)NCCN4CCOCC4)c12)OC(C)(C)CC3,-48,-2,-7,-1,-56*
CSc1ccccc1NC(=O)c1ccccc1,3,-7,-32*,0,16
Cc1ccc(-c2nc3cc(C(C)C)ccc3o2)cc1NC(=O)c1cccs1,8,-3,-4,1,.
Cc1cccc(C)c1OCCCn1c(CCNC(=O)C2CCCCC2)nc2ccccc21,-11,-2,21,10,.
N#CC1=C(SCC(=O)c2ccccc2)NC2=C(C(=O)CCC2)C1c1ccco1 (centres undefined),-13,-11,-44*,14,?
COc1cccc(Nc2nnc(-c3cc4ccc(O)cc4oc3=O)s2)c1,8,7,-28,369*,.
CC(C)Oc1ccc(C(=O)Nc2ccc(N3CCCCC3)cc2)cc1,-6,2,7,4,0
